Assay results published in PubChem BioAssay AID1159580 (chemical genetic matrix, 2015).
Among all 5,500 compounds or so, about 2,000 (36%) were called active. Not shown: some 18% with an inconclusive outcome. No stated cut-off is given here; in the data, active means normalized growth mostly below about 0.91 (no sharp cut-off); inconclusive means no clear call, values can overlap the other calls; inactive means mostly above about 0.92. This is one part of the list.

Assay: chemical genetic growth profiling, strain panel (AID 1159580);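 further: tested at 20 µM; growth read once vehicle control cultures reached saturation at 30 °C; 1 = growth at the plate median or of vehicle wells; lower values mean less growth of the strain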
Details: growth OD
[1] = S. cerevisiae deletion strains, locus YAL013W, strain DEP1, active compounds read low
[2] = S. cerevisiae deletion strains, locus YDR150W, strain NUM1, active compounds read low
[3] = S. cerevisiae deletion strains, locus YGR078C, strain PAC10, active compounds read low
[4] = S. cerevisiae deletion strains, locus YMR307W, strain GAS1, active compounds read low
[5] = S. cerevisiae deletion strains, locus YNL153C, strain GIM3, active compounds read low
[6] = S. cerevisiae deletion strains, locus YPL055C, strain LGE1, active compounds read low

Measured: normalized growth

O=C(Nc1nncs1)c1ccncc1
inactive: [1] 0.983 | S. cerevisiae deletion strains, locus YBR229C, strain ROT2, active compounds read low 1 | S. cerevisiae deletion strains, locus YDL101C, strain DUN1, active compounds read low 0.999 | S. cerevisiae deletion strains, locus YDL134C, strain PPH21, active compounds read low 1.02 | [2] 0.946 | S. cerevisiae deletion strains, locus YEL061C, strain CIN8, active compounds read low 0.999 | [3] 1 | S. cerevisiae deletion strains, locus YHR030C, strain SLT2, active compounds read low 0.996 | S. cerevisiae deletion strains, locus YHR087W, strain rtc3, active compounds read low 1 | S. cerevisiae deletion strains, locus YJL187C, strain SWE1, active compounds read low 0.992 | S. cerevisiae deletion strains, locus YJR043C, strain POL32, active compounds read low 1.01 | S. cerevisiae deletion strains, locus YJR075W, strain HOC1, active compounds read low 0.991 | S. cerevisiae deletion strains, locus YKL190W, strain CNB1, active compounds read low 1.03 | S. cerevisiae deletion strains, locus YLR039C, strain RIC1, active compounds read low 1.08 | S. cerevisiae deletion strains, locus YLR058C, strain SHM2 (second series), active compounds read low 1 | S. cerevisiae deletion strains, locus YLR085C, strain ARP6, active compounds read low 1.04 | S. cerevisiae deletion strains, locus YLR262C, strain YPT6, active compounds read low 1.05 | S. cerevisiae deletion strains, locus YML094W, strain GIM5, active compounds read low 1.02 | S. cerevisiae deletion strains, locus YMR219W, strain ESC1, active compounds read low 1 | S. cerevisiae deletion strains, locus YMR263W, strain SAP30, active compounds read low 0.949 | [4] 1.02 | S. cerevisiae deletion strains, locus YNL128W, strain TEP1, active compounds read low 1.02 | [5] 0.995 | S. cerevisiae deletion strains, locus YNL298W, strain CLA4 (second series), active compounds read low 1.07 | S. cerevisiae deletion strains, locus YNL322C, strain KRE1, active compounds read low 1 | S. cerevisiae deletion strains, locus YNR030W, strain Alg12, active compounds read low 1.04 | S. cerevisiae deletion strains, locus YOL006C, strain TOP1, active compounds read low 1.08 | [6] 0.888 | S. cerevisiae deletion strains, locus YPL241C, strain CIN2, active compounds read low 1.03 | S. cerevisiae deletion strains, locus YPR135W, strain CTF4, active compounds read low 1.05 | S. cerevisiae strains, strain wild type, active compounds read low 1.04

S=C(Nc1ccccc1)Nc1nccs1
active: [5] 0.772
inactive: [1] 1.01 | S. cerevisiae deletion strains, locus YAL040C, strain CLN3, active compounds read low 1.01 | S. cerevisiae deletion strains, locus YCL061C, strain MRC1 (second series), active compounds read low 0.993 | [2] 0.974 | S. cerevisiae deletion strains, locus YDR363W, strain ESC2, active compounds read low 0.977 | S. cerevisiae deletion strains, locus YER002W, strain NOP16, active compounds read low 0.991 | [3] 0.988 | [4] 0.993 | S. cerevisiae deletion strains, locus YNL175C, strain NOP13, active compounds read low 0.999 | S. cerevisiae deletion strains, locus YNL197C, strain WHI3, active compounds read low 0.993 | S. cerevisiae deletion strains, locus YNL224C, strain SQS1, active compounds read low 0.995 | [6] 0.948
